Measurements: PubChem BioAssay AID2284330 (EPA ToxCast)
Inconclusive results are not listed. The source made the active and inactive calls. Rule for the calls: active = hit-call score of the fitted dose curve at least 0.9, where 1 is the maximum; inconclusive = response in the unintended direction; inactive = score below 0.9.

Each molecule was assayed on frog Glucocorticoid Receptor (GR), gene 397897 (assay: ATG_frGR_EcoTox2: Attagene TRANS-FACTORIAL EcoTox-2 HepG2 Assay for frog Glucocorticoid Receptor (GR)).
Procedure: ATG_EcoTox2 is a cell-based, multiplexed assay created by modifying the existing Attagene TRANS-FACTORIAL system to include a panel of nuclear receptors from some or all the following species: human (Homo sapiens), african clawed frog (Xenopus laevis), rainbow trout (Oncorhynchus mykiss), japanese medaka (Oryzias latipes), and zebrafish (Danio rerio). The ECOTOX2-FACTORIAL format uses HepG2, a human liver cell line, with measurements taken at 24 hours after chemical dosing in a 24-well plate. ATG_frGR_EcoTox2 is one of 29 assay components calculated in the ATG_EcoTox2 assay. It is designed to make measurements of mRNA induction, a form of inducible reporter, as detected with fluorescence intensity signals by Reverse transcription polymerase chain reaction (RT-PCR) and Capillary electrophoresis technology.The assay endpoint ATG_frGR_EcoTox2 was analyzed in the positive analysis fitting direction relative to DMSO as the negative control and baseline of activity. Using a type of inducible reporter, measures of mRNA for gain-of-signal activity can be used to understand the reporter gene at the transcription factor-level as they relate to the gene for glucocorticoid receptor. Furthermore, this assay endpoint can be referred to as a primary readout, because this assay has produced multiple assay endpoints where this one serves a reporter gene function. To generalize the intended target to other relatable targets, this assay endpoint is annotated to the nuclear receptor intended target family, where the subfamily is steroidal.
Human liver HepG2 cells are transiently transfected with multiple reporter transcription units (MRTUs) in 6-well plates using FuGene 6 reagent (Roche; 3 ml FuGene/1 mg DNA). The MRTU constructs are regulated by a cis-regulating element (promoter). Each RTU expresses a GAL4-UAS that regulates the transcription of a nearby target reporter gene sequence. A major difference between the CIS and TRANS system is that in CIS activities of endogenous TFs are measured, whereas the TRANS assay evaluates changes in activities of exogenous, chimeric NR-Gal4 proteins. […] At the end of 24 hour incubation, total RNA was isolated using TriZol reagent (Invitrogen). The isolated RNA is then reverse-transcribed using oligo(dT) primer and Mo-MLV reverse transcriptase (Invitrogen) with DNAse I (Ambion) treatment for 30 min. The one-tenth of the produced cDNA was amplified by PCR using Taq DNA polymerase (Invitrogen) and two reporter sequence-specific primers. The PCR products were fluorescently labeled by primer extension with 6-arboxyfluorescein (6-FAM) 5'-labeled reporter sequence-specific primer (2 min at 95 C, 20 s at 68 C and 10 min at 72 C) and these products were digested with 5U of HpaI (New England Biolabs) for 2h at 37 C. The fragments were purified using Qiaquick PCR columns (Qiagen), analyzed on an ABI 3130xL genetic analyzer (Applied Biosystems) with peak positions identified by using a set of X-rhodamine (ROX)-labeled MapMarker1000 molecular weight standards (BioVentures). The raw capillary electrophoresis data was processed using Attagraph software (Attagene).

SMILES	outcome	AC50
Cc1ccc(C)c(OCCCC(C)(C)C(=O)O)c1	inactive	–
CC(C)(Oc1ccc(C2CC2(Cl)Cl)cc1)C(=O)O (stereo unspecified)	inactive	–
CC(C)(Oc1ccc(Cl)cc1)C(=O)O	inactive	–
C=C(c1ccc(C(=O)O)cc1)c1cc2c(cc1C)C(C)(C)CCC2(C)C	inactive	–
CC(C)(Oc1ccc(CCNC(=O)c2ccc(Cl)cc2)cc1)C(=O)O	inactive	–
CC(c1cc2ccccc2s1)N(O)C(N)=O (stereo unspecified)	–	34.3 µM (active)
CN(CCOc1ccc(CC2SC(=O)NC2=O)cc1)c1ccccn1 (stereo unspecified)	–	30.8 µM (active)
CC(C)OC(=O)C(C)(C)Oc1ccc(C(=O)c2ccc(Cl)cc2)cc1	inactive	–
Cc1cccc(Nc2cc(Cl)nc(SCC(=O)O)n2)c1C	inactive	–
C[C@@H]1C[C@H]2[C@@H]3CCC4=CC(=O)C=C[C@]4(C)[C@@]3(F)[C@@H](O)C[C@]2(C)[C@@]1(O)C(=O)COP(=O)(O)O	–	0.00998 µM (active)
C[C@]12C=CC(=O)C=C1CC[C@@H]1[C@@H]2C(=O)C[C@@]2(C)[C@H]1CC[C@]2(O)C(=O)CO	inactive	–
